{"source": "PubChem BioAssay AID372", "about": "(MTDP, 2006)", "note": "In all, about 100,000 compounds went through this assay and about 770 (0.77%) were called active. Cut-off read from the data, not from the text of the source: active = inhibition above about 50%; inactive = the rest. The sample as a whole holds a higher share of actives than the screen did.", "data": [{"biological_target": "Gag-Pol polyprotein (Human immunodeficiency virus type 1 group M subtype B (isolate HXB2)) (UniProt P04585)", "assay": "RNase H inhibition, HIV 1 Gag Pol polyprotein, FRET biochemical assay, screening (AID 372)", "conditions": "HIV-1 RT RNase H, FRET RNA/DNA substrate fluorescence; at 10 µM; active compounds read high", "values": [{"smiles": "CC1=CC(=O)C=C/C1=N\\S(=O)(=O)c1ccc(C)cc1", "inhibition": "32% (inactive)"}, {"smiles": "O=C1NC(=S)S/C1=C\\c1ccc(N2CCCC2)cc1", "inhibition": "54% (active)"}, {"smiles": "O=C(CSc1nc2ccc([N+](=O)[O-])cc2s1)c1ccc(Cl)cc1", "inhibition": "11% (inactive)"}, {"smiles": "COc1ccc(OCCCOc2ccccc2Br)cc1", "inhibition": "12% (inactive)"}, {"smiles": "O=C(COc1ccc2ccccc2c1)Nc1ccccc1C(=O)Nc1ccccc1", "inhibition": "54% (active)"}, {"smiles": "Cc1cc2c(cc1C)CN(c1cccc(C(=O)N/N=C/c3ccc(N(C)C)cc3)c1)C2", "inhibition": "47% (inactive)"}, {"smiles": "COc1ccc(-c2n[nH]c(=S)n2N=C/C(Br)=C/c2ccccc2)cc1", "inhibition": "21% (inactive)"}, {"smiles": "Cc1nn(C(=O)C(C)N2C(=O)c3ccccc3C2=O)c(C)c1Br", "note": "(stereo not drawn)", "inhibition": "41% (inactive)"}, {"smiles": "CC(=O)C1=C(O)C(=O)N(c2ccc(Br)cn2)C1c1ccc([N+](=O)[O-])cc1", "note": "(stereo not drawn)", "inhibition": "0% (inactive)"}, {"smiles": "CCOc1ccc(C(=O)NC(=S)Nc2cc(-c3nc4ccc(C)cc4o3)ccc2Cl)cc1", "inhibition": "29% (inactive)"}, {"smiles": "O=C(Nc1ccc2oc(-c3cc(Br)ccc3Cl)nc2c1)c1ccccc1", "inhibition": "29% (inactive)"}, {"smiles": "CC(=O)/C(=C(/C)O)c1ncc(-c2ccccc2)s1", "inhibition": "12% (inactive)"}, {"smiles": "Br/C(=C\\c1ccccc1)C1Nc2cccc3cccc(c23)N1", "inhibition": "21% (inactive)"}, {"smiles": "O=C1NC(=Nc2ccc(O)cc2)S/C1=C/C(Cl)=C/c1ccc([N+](=O)[O-])cc1", "inhibition": "0% (inactive)"}, {"smiles": "O=C(Nc1ccc2oc(-c3ccc(I)cc3)nc2c1)c1ccc2c(c1)OCCO2", "inhibition": "15% (inactive)"}, {"smiles": "COc1cc(/C=c2\\sc3nc4c(C)c(C)ccc4n3c2=O)cc(Cl)c1O", "inhibition": "31% (inactive)"}, {"smiles": "O=C1NC(=O)N(c2ccc(Cl)cc2)C(=O)/C1=C\\C=C\\c1ccccc1[N+](=O)[O-]", "inhibition": "14% (inactive)"}, {"smiles": "O=C(O)C1CCCCC1C(=O)NCc1ccccc1", "note": "(stereo not drawn)", "inhibition": "0% (inactive)"}, {"smiles": "O=C1c2ccccc2C(=O)c2cc(NC(=O)c3coc4ccccc34)ccc21", "inhibition": "63% (active)"}, {"smiles": "COc1ccc(C(=O)OCC(=O)c2ccc([N+](=O)[O-])cc2)cc1OC", "inhibition": "7% (inactive)"}, {"smiles": "COc1ccc(OCC(=O)Nc2cccc(-c3nc4ccccc4s3)c2)cc1", "inhibition": "7% (inactive)"}, {"smiles": "CC(=O)c1cccc(NC(=O)CC2S/C(=N\\N=C(/C)c3ccc(Cl)cc3)NC2=O)c1", "note": "(stereo not drawn)", "inhibition": "13% (inactive)"}, {"smiles": "COc1cccc2cc(-c3csc(Nc4ccccc4C)n3)c(=O)oc12", "inhibition": "20% (inactive)"}, {"smiles": "O=C(Nc1ccc2oc(-c3cccc(Br)c3)nc2c1)c1ccc(Cl)c([N+](=O)[O-])c1", "inhibition": "13% (inactive)"}, {"smiles": "CC1=C(C#N)C(=O)NC(=O)/C1=C\\c1ccc(-c2ccc(Cl)c(Cl)c2)o1", "inhibition": "50% (active)"}, {"smiles": "O=C(COc1ccccc1)Nc1cc(C(F)(F)F)cc(C(F)(F)F)c1", "inhibition": "0% (inactive)"}, {"smiles": "COc1ccccc1NC(=O)c1ccc(CN(c2ccccc2)S(C)(=O)=O)cc1", "inhibition": "0% (inactive)"}, {"smiles": "O=C1NC(=S)NC(=O)C1=Cc1cccc(OC(=O)c2ccc(Cl)cc2)c1", "inhibition": "30% (inactive)"}, {"smiles": "Cc1ccc(-c2n[nH]c(=S)n2N=Cc2ccc(O)c(O)c2)cc1", "inhibition": "60% (active)"}, {"smiles": "COc1ccc(Cl)cc1S(=O)(=O)Oc1ccc(Cl)cc1", "inhibition": "39% (inactive)"}, {"smiles": "Cc1nn(CC(=O)Nc2ccc(Cl)cc2Cl)c(C)c1[N+](=O)[O-]", "inhibition": "0% (inactive)"}, {"smiles": "Cc1cc(C)cc(NC(=O)C(C)N2C(=O)c3ccccc3C2=O)c1", "note": "(stereo not drawn)", "inhibition": "0% (inactive)"}, {"smiles": "O=C(Cn1cc(/C=C2/C(=O)NC(=S)N(c3ccccc3)C2=O)c2ccccc21)Nc1ccccc1", "inhibition": "53% (active)"}, {"smiles": "Cc1ccccc1OCCOc1ccc(Br)cc1/C=C1\\SC(N)=NC1=O", "inhibition": "33% (inactive)"}, {"smiles": "COC(=O)c1sccc1NS(=O)(=O)c1cc(Cl)ccc1Cl", "inhibition": "35% (inactive)"}, {"smiles": "Cc1cccc(OCC(=O)Nc2ccccc2C(C)C)c1C", "inhibition": "8% (inactive)"}, {"smiles": "Cc1ccc(Sc2ccc(/C=C3/SC(=S)N(C)C3=O)o2)cc1", "inhibition": "45% (inactive)"}, {"smiles": "O=C(COC(=O)c1cc(-c2ccccc2)nc2ccc(Cl)cc12)c1ccc([N+](=O)[O-])cc1", "inhibition": "4% (inactive)"}, {"smiles": "COc1ccc(OC)c(C2NC(=S)NC(C)=C2C(=O)OCCc2ccccc2)c1", "note": "(stereo not drawn)", "inhibition": "21% (inactive)"}, {"smiles": "CCN1CCN(CC(=O)N/N=C/c2ccccc2)CC1", "inhibition": "8% (inactive)"}, {"smiles": "O=C(Nc1ccc2oc(-c3ccc(Cl)c(Cl)c3)nc2c1)c1ccc(F)cc1", "inhibition": "60% (active)"}, {"smiles": "COc1ccc(C(=O)Nc2ccc(NC(=O)c3ccc(Br)cc3)cc2)cc1[N+](=O)[O-]", "inhibition": "59% (active)"}, {"smiles": "COc1ccc(-n2nc3cc(C)c(NC(=O)c4ccc(-c5ccc([N+](=O)[O-])cc5OC)o4)cc3n2)cc1", "inhibition": "54% (active)"}, {"smiles": "CCN(CC)C(=O)CSc1nc(-c2ccccc2)c(-c2ccccc2)o1", "inhibition": "15% (inactive)"}, {"smiles": "O=C(Nc1ccc(Cl)c(Cl)c1)c1cccc2ccccc12", "inhibition": "8% (inactive)"}, {"smiles": "COc1ccc(NC(=O)C(=O)NCc2ccccn2)cc1", "inhibition": "8% (inactive)"}, {"smiles": "Cc1cc(OC(=O)C2CC2)c2c(C)c(Cc3ccccc3)c(=O)oc2c1", "inhibition": "55% (active)"}, {"smiles": "CC(C)(C)c1ccc(C(C)(C)C)c(Oc2ccccc2)c1O", "inhibition": "8% (inactive)"}, {"smiles": "COc1ccc(C2=C(c3ccc(OC)cc3)C3(c4ccccc4)C(=O)C2(c2ccccc2)C2C(=O)N(c4ccc(Br)cc4)C(=O)C23)cc1", "note": "(stereo not drawn)", "inhibition": "42% (inactive)"}, {"smiles": "CCOC(=O)c1c(N)sc2c1CCc1ccccc1-2", "inhibition": "51% (active)"}, {"smiles": "COc1cc(C(=O)O)c(-n2c(C)ccc2C)cc1OC", "inhibition": "13% (inactive)"}, {"smiles": "Clc1cccc(-c2ccc(/C=N/Nc3nc4ccccc4s3)o2)c1", "inhibition": "4% (inactive)"}, {"smiles": "O=C(O)C1Nc2ccc(F)cc2C2C=CCC12", "note": "(stereo not drawn)", "inhibition": "12% (inactive)"}, {"smiles": "CC(C)(C)NCCOc1ccc(Cl)cc1Cl", "inhibition": "0% (inactive)"}, {"smiles": "COc1cc(/C=N/N=C2/NC(=O)C(CC(=O)Nc3cccc(Cl)c3Cl)S2)ccc1O", "note": "(stereo not drawn)", "inhibition": "5% (inactive)"}, {"smiles": "C/C(=N\\N1CCN(Cc2cccc3ccccc23)CC1)c1cccs1", "inhibition": "19% (inactive)"}, {"smiles": "COc1ccc(C(=O)Nc2ccc(-c3nc4cc(C)ccc4o3)cc2)cc1Br", "inhibition": "23% (inactive)"}, {"smiles": "Ic1cccc(-c2nc(-c3cccnc3)no2)c1", "inhibition": "55% (active)"}, {"smiles": "CCOc1ccc(N2C(=O)NC(=O)/C(=C\\c3ccccc3OC)C2=O)cc1", "inhibition": "5% (inactive)"}, {"smiles": "CCOC(=O)C1=C(C)N=c2s/c(=C\\c3ccc(-c4cc(Cl)ccc4C)o3)c(=O)n2C1c1ccc(OC)cc1", "note": "(stereo not drawn)", "inhibition": "15% (inactive)"}, {"smiles": "CC(=O)Nc1ccccc1NC(=O)c1cccc(F)c1", "inhibition": "0% (inactive)"}, {"smiles": "O=S(=O)(CCc1nnc(-c2ccc(Br)cc2)o1)c1ccc(Cl)cc1", "inhibition": "2% (inactive)"}, {"smiles": "CN(C(=O)c1ccc(Cl)cc1Cl)c1ccccc1", "inhibition": "1% (inactive)"}, {"smiles": "CCOC(=O)c1ccc(NC(=O)CSc2nnnn2-c2c(C)cc(C)cc2C)cc1", "inhibition": "55% (active)"}, {"smiles": "O=[N+]([O-])c1ccc(N/N=C/c2cc(Br)c(O)c(Br)c2)cc1", "inhibition": "24% (inactive)"}, {"smiles": "Nc1cccc(C2=Nc3cccc4cccc(c34)N2)c1", "inhibition": "56% (active)"}, {"smiles": "Cc1cc(/C=C2\\C(=O)NC(=S)N(c3cccc(Cl)c3)C2=O)c(C)n1-c1ccc(Cl)cc1", "inhibition": "40% (inactive)"}, {"smiles": "Cc1ccc(/C(O)=C/c2nc3ccccc3oc2=O)o1", "inhibition": "54% (active)"}, {"smiles": "COc1cccc(N2C(=O)/C(=C/c3c(OC)cc(OC)cc3OC)C(=O)NC2=S)c1", "inhibition": "1% (inactive)"}, {"smiles": "CN(CCO)c1nc(-c2ccccc2)c2cc(Cl)ccc2n1", "inhibition": "50% (active)"}, {"smiles": "CCN1C(=O)/C(=C\\c2cc(Cl)ccc2O)SC1=S", "inhibition": "16% (inactive)"}, {"smiles": "COc1ccc(C(=O)NC(=S)Nc2ccc3oc(-c4ccccc4)nc3c2)cc1Br", "inhibition": "47% (inactive)"}, {"smiles": "O=C(/C=C/c1ccc(-c2cc(Cl)cc(Cl)c2)o1)c1ccccc1", "inhibition": "51% (active)"}, {"smiles": "O=C(/C=C/c1ccccc1)Nc1ccc(-c2nnc(-c3ccco3)o2)cc1", "inhibition": "0% (inactive)"}, {"smiles": "CCCCn1c(/N=C/c2nc3ccccc3n2C)nc2ccccc21", "inhibition": "5% (inactive)"}, {"smiles": "CCCOc1cc(C)cc2oc(=O)c(Cc3ccccc3)c(C)c12", "inhibition": "56% (active)"}, {"smiles": "CC(=O)Oc1ccc(C(=O)Nc2ccc(C)cc2C(=O)O)cc1", "inhibition": "4% (inactive)"}, {"smiles": "COc1ccc(C(=O)COC(=O)c2ccc(N3C(=O)C4C5C=CC(C6CC56)C4C3=O)cc2)cc1", "note": "(stereo not drawn)", "inhibition": "9% (inactive)"}, {"smiles": "O=[N+]([O-])c1ccccc1S(=O)(=O)Nc1ccc(S(=O)(=O)N2CCCCC2)cc1", "inhibition": "0% (inactive)"}, {"smiles": "Clc1ccc(CN2CCN(/N=C/c3ccc(-c4ccccc4)cc3)CC2)cc1", "inhibition": "8% (inactive)"}, {"smiles": "CC1=NN(c2nc(-c3ccc(F)cc3)cs2)C(=O)/C1=C\\c1ccc(O)cc1", "inhibition": "45% (inactive)"}, {"smiles": "O=C(CSc1nc2ccccc2s1)Nc1ccc(F)c(Cl)c1", "inhibition": "23% (inactive)"}, {"smiles": "CCN(CC)S(=O)(=O)c1cc(-c2nnc(-c3ccc(C)cc3)o2)ccc1C", "inhibition": "3% (inactive)"}, {"smiles": "O=c1oc2ccccc2cc1-c1nn(-c2ccccc2)cc1/C=N/O", "inhibition": "21% (inactive)"}, {"smiles": "Cc1cc(C)c(NC(=O)C(C)Sc2nnc(-c3cccc(F)c3)n2-c2ccccc2)c(C)c1", "note": "(stereo not drawn)", "inhibition": "54% (active)"}, {"smiles": "COc1cc(NC(=O)c2ccc(Cl)c([N+](=O)[O-])c2)ccc1NC(=O)c1ccco1", "inhibition": "5% (inactive)"}, {"smiles": "Cc1ccc(C)c(OCCOc2cccc(/C=C3\\SC(=S)NC3=O)c2)c1", "inhibition": "54% (active)"}, {"smiles": "COc1ccc(OC)c(N(CC(=O)NCC(C)C)S(C)(=O)=O)c1", "inhibition": "0% (inactive)"}, {"smiles": "Cc1cc(Br)ccc1N1C(=O)/C(=C/c2cccs2)C(=O)NC1=S", "inhibition": "16% (inactive)"}, {"smiles": "O=C(Nc1ccc(O)cc1)Nc1ccc(Cl)cc1", "inhibition": "17% (inactive)"}, {"smiles": "COc1ccc(CNC(=O)C(=O)Nc2ccc(OC)cc2)cc1", "inhibition": "0% (inactive)"}, {"smiles": "COc1ccc(-c2ccc(/C=N/n3cnnc3)o2)c([N+](=O)[O-])c1", "inhibition": "14% (inactive)"}, {"smiles": "COc1cc(C(=O)NCc2ccc(C(=O)O)cc2)cc(OC)c1OC", "inhibition": "7% (inactive)"}, {"smiles": "CCN1CCN(CC(O)COc2ccc(C(C)(C)C)cc2)CC1", "note": "(stereo not drawn)", "inhibition": "0% (inactive)"}, {"smiles": "CC(C)Cc1nnc(NC(=O)c2ccccc2I)s1", "inhibition": "0% (inactive)"}, {"smiles": "Cc1cc2c(cc1Br)NC(=O)C2=O", "inhibition": "27% (inactive)"}, {"smiles": "COc1ccc(CCNC(=O)c2ccc(C#Cc3ccccc3)cc2)cc1OC", "inhibition": "8% (inactive)"}, {"smiles": "COc1cc(Br)cc2c1OC1(C=C2)c2ccccc2-c2ccccc2N1C", "note": "(stereo not drawn)", "inhibition": "50% (active)"}]}]}
